Shown are actives, neighbours in structure and some others; about 3.4% of the full set was active somewhere.
GPR151 activ = human GPR151 activation; Q8TDV0; PathHunter beta-arrestin GPR151 cells, luminescence; activation, % at 11.2 µM; 1% of 650,000 active; in the data active = activation above about 4.9%;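 also: 0% = median of compound wells and 100% = cells with positive control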
Target sequence (Q8TDV0 whole entry, looked up): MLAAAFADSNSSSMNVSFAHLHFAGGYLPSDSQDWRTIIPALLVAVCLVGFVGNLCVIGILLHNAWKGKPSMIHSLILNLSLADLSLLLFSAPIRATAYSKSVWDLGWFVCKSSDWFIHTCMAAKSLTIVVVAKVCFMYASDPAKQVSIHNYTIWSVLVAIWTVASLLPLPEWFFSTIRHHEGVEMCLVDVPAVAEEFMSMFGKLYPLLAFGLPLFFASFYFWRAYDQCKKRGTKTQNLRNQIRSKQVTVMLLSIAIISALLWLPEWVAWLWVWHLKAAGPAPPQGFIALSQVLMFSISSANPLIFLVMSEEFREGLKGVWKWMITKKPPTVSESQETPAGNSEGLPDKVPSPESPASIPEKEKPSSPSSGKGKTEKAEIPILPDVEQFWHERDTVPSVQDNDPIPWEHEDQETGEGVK
FBW7 activator = activators of human E3 ligase FBW7; normalized activity (activation), % at 26.1 µM; AID 1259310; 0.13% of 650,000 active; Q969H0; AlphaScreen FBW7–phospho-cyclin E peptide binding, activator screen; in the data active = normalized activity above about 1.9%;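 also: purified mutant Fbw7 with reduced substrate affinity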
TEAD-YAP block = TEAD-YAP interaction inhibition. inhibition, % at 9.12 µM. 1.4% of 640,000 active. HEK-TIYL cells, TEAD-Gal4/YAP UAS-luciferase luminescence; in the data active = inhibition above about 32%;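 also: 0% = median of test compound wells and 100% = reference inhibitor wells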
MITF inh = inhibitors of human MITF; AlphaScreen MITF homodimerization, bead proximity signal; inhibition, % at 2.6 µM; 0.91% of 650,000 active; AID 1259374; in the data active = inhibition above about 50%;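 also: 0% = vehicle wells with protein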
GPR151 confirm = confirmation of human GPR151 activators; activation, % at 11.2 µM; shares compounds with GPR151 activ; 6,700 tested, under 10 active; GPR151 PathHunter beta-arrestin cells, luminescence, 90 min; % of EA-reagent control over plate median;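 active = mean percent activation across replicates above the confirmation screen cutoff of 4.91%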
GPR119 counter = counter-screen for GPR151 activators: effect on human GPR119; shares compounds with GPR151 activ; GPR119 PathHunter beta-arrestin cells, luminescence, 90 min; 0 = compound-well median, 100 = enzyme-acceptor control; activation, % at 11.2 µM; 0.3% of 6,700 active;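 active = mean percent activation in the counterscreen above 29.09%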;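 also: counterscreen on off-target GPR119 to flag nonselective hits from the GPR151 activator screen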
Active calls of the source: *; nt = not tested or not shown.

SMILES	GPR151 activ	FBW7 activator	TEAD-YAP block	MITF inh	GPR151 confirm	GPR119 counter
CC(C)Sc1ccccc1NC(=O)C1COc2ccccc2O1 (configuration not stated)	2	0	-8	5	nt	nt
CS(=O)(=O)c1ccc(-c2ccc3c(c2)CC(CNC(=O)CCc2cccnc2)O3)cc1 (configuration not stated)	1	0	12	-13	nt	nt
Cc1c(N/N=C(\C#N)C(=O)c2ccccc2)c(=O)n(-c2ccccc2)n1C	-1	-2	18	40	nt	nt
CCc1ccccc1NC(=O)CN(Cc1ccccc1)S(=O)(=O)c1ccc(Br)cc1	6.6*	1	1	1	1	7
O=C(NCc1ccc(F)cc1)c1cc(-c2ccccc2Cl)nc2ccccc12	17*	0	8	2	1	16
COc1ccc(/C=C/c2nc3ccccc3s2)cc1S(=O)(=O)N1CCOCC1	0	0	-9	6	nt	nt
c1cc2c(cc1OCCNC1CCCC1)CCC2	6.5*	0	1	-44	0	-2
O=C(c1ccc(OC2CCN(Cc3cccc4nonc34)CC2)cc1)N1CCCCC1	1	0	-1	3	nt	nt
COCc1ccc(CN2CCCC(N(C)CCc3ccccc3)C2)o1 (configuration not stated)	5.1*	0	-8	6	-1	-6
CN1C(=O)CC(CC(=O)N2CCC(Cc3ccccc3)CC2)(c2cccc(F)c2)C1=O (configuration not stated)	1	0	-4	1	nt	nt
Cc1cc2nc(C3CCCN3C(=O)CC3(C)C(=O)N=C4C=CC=CN43)[nH]c2cc1C (configuration not stated)	8.0*	1	4	20	-1	0
COc1ccc(C(=O)Nc2cccc(-c3nc4ncccc4o3)c2C)cc1OC	5.5*	0	9	-1	1	3
O=C(Nc1nnc(SCc2ccc(F)cc2)s1)c1cn2ccccc2n1	-2	-1	-27	5	nt	nt
Cc1cccc(NC(=O)C(=S)NC2CCCC2)c1C	8.2*	0	-26	-12	1	9
CC(=O)C(Sc1nnc(Nc2ccc(C(C)C)cc2)s1)C(C)=O	6.0*	0	-33	9	0	-4
COc1cc(C(=O)Nc2nnc(Cc3ccc(Cl)cc3)s2)c([N+](=O)[O-])cc1OC	6.1*	0	12	-2	2	-3
CN(CCNC(=O)CCn1nc(-c2ccc(Cl)cc2)ccc1=O)Cc1ccccc1	1	0	5	5	nt	nt
C/C(=N\NC(=O)c1cc(-c2cccs2)[nH]n1)c1ccc(O)cc1	-1	0	-6	-10	nt	nt
C=CCN(c1ccc(OC)cc1)S(=O)(=O)c1cc(C(=O)OC)ccc1Cl	2	0	-3	4	nt	nt
Cc1cc(C)c(-c2csc(NC(=O)c3ccc(S(=O)(=O)N4CCOCC4)cc3)n2)c(C)c1	1	0	-1	-8	nt	nt
CCN(CC)c1ccc(/C=N/N2C(=O)c3ccccc3C2=O)c(O)c1	8.3*	0	4	-72	0	2
CCOC(=O)/C=C1/Nc2ccccc2C(c2ccccc2)(c2ccccc2)N1	0	0	13	3	nt	nt
CCOc1ccc(Nc2nc(-c3ccccc3)c(C(=O)Nc3cccc(OC)c3)s2)cc1	0	0	-12	-6	nt	nt
O=C(CSc1nnc(-c2cccnc2)o1)c1cc2ccccc2oc1=O	6.2*	1	5	14	-1	-5
COC(=O)CCCC[C@H]1SC[C@H]2NC(=O)N[C@H]21	-1	0	3	0	nt	nt
SMILES	GPR151 activ	FBW7 activator	TEAD-YAP block	MITF inh	GPR151 confirm	GPR119 counter
CC1(C)C(c2ccco2)=[N+]([O-])C2(CCCCCC2=O)N1O (configuration not stated)	7.7*	0	0	-2	0	14
Cc1cccc(C(=O)Nc2ccc3nc(N4CCCCC4)cc(C)c3c2)c1	5.8*	0	-7	-8	0	8
O=c1[nH]c2nonc2nc1Nc1ccc(Cl)cc1	0	0	-5	-10	nt	nt
Brc1ccc(Oc2ccc(Oc3ccc(Br)cc3)cc2)cc1	0	0	3	-1	nt	nt
COC(=O)c1ccc(NC(=O)/C(=C\c2ccc(OC)c(OC)c2)NC(=O)c2ccc(Cl)cc2)cc1	7.8*	0	1	4	0	3
Nc1nc2ccc(Oc3ccccc3)cc2s1	8.9*	0	1	3	0	-3
CCOc1ccccc1C(=O)Nc1ccc2c(c1)N(CCOC)CCC2	9.4*	0	7	5	1	-2
FC(F)(F)c1ccc(NCCN2CCOCC2)nc1	8.2*	0	2	-13	0	2
Cc1cc(NC(=O)C(C)n2cc([N+](=O)[O-])cn2)ccc1Br (configuration not stated)	5.2*	0	-3	10	1	9
CCCN(C(=O)c1ccccc1)c1c(C)n(C)n(-c2ccccc2)c1=O	-1	0	-15	-19	nt	nt
Cn1c(SCC(=O)Nc2nnc(-c3cccs3)s2)nnc1-c1ccncc1	-2	2	-10	18	nt	nt
COc1ccc(CCNc2ncnc3nc(NCCN4CCOCC4)[nH]c23)cc1	5.6*	0	11	7	1	-1
Cc1[nH]c2ccccc2c1CCNC(=O)/C(=C/c1ccccc1)NC(=O)c1ccccc1Cl	0	0	20	-6	nt	nt
Nc1cc(=O)[nH]c(SCc2cn3ccccc3n2)n1	5.4*	0	0	-4	0	-5
CCOC(=O)N1CCN(c2c(NCc3cccnc3)c(=O)c2=O)CC1	-1	0	3	-6	nt	nt
COc1ccc(C(=O)Cn2c(=N)n(C)c3ccccc32)cc1	0	0	-79	-5	nt	nt
COc1ccc2cc(CCNC(=O)/C=C\c3ccc4c(c3)OCO4)c(=O)[nH]c2c1	12*	0	8	7	0	2
CC1CCCCC12NC(=O)N(CC(=O)Nc1ccc3c(c1)CCC3)C2=O (configuration not stated)	-2	0	17	24	nt	nt
COc1ccc(Cl)cc1NC(=O)CSc1nccn1-c1ccccc1C	5.2*	0	-2	-1	-1	-13
Cc1cc(NC(=S)N(Cc2ccccc2Cl)C2CCCC2)ccc1Cl	1	0	13	14	nt	nt
